Results published in PubChem BioAssay (NCATS).
“And” between values parts separate entries of the source, which are not always exact repeats. Equal values may be shown once. Results filed as inconclusive are left out. The source made the active and inactive calls. Unless noted, the call rests on the fitted dose curve; in most records, active means well fitted curve in the direction sought with a large enough effect; inconclusive means small, poorly fitted or top-dose-only effect, or another doubt; inactive means no such curve, though single readings can be large; an effect the other way counts as inactive or inconclusive.

Experiments:
[1] = qHTS Assay for Lipid Storage Modulators (AID 1519; calls by dose curve; on activity change, negative = inhibition: on the % scale 0 is the no-effect control and ±100 the full control effect); details: Drosophila S3 cells, BODIPY lipid droplet/cell ratio, laser cytometry, cells loaded with oleic acid
How it was run: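 Cells seeded at 5,000 per well were treated with compounds over a concentration series and loaded with oleic acid (400 uM, as added). Lipid droplet fluorescence (488 nm excitation, 500-530 nm channel) was read by laser-scanning cytometry and normalized to 20 uM Triacsin C.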

[2] = Cytometric Cell-Based qHTS for Inhibitors of the mTORC1 Signaling Pathway in MEF (Tsc2-/-, p53-/-) Cells (AID 2660); details: mTORC1 pathway cytometry; series mostly up to 38.3 µM;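 further: percent of cells above a phospho-rpS6 to PI ratio cutoff in each well; plate controls were DMSO for no effect and rapamycin for full effect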
How it was run: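 Immunofluorescence qHTS of rpS6 Ser235/236 phosphorylation: MEFs (Tsc2-/-, p53-/-) treated 24 h, 37 C, in DMEM + 10% FBS. Alexa-488 signal normalized to PI count, referenced to rapamycin (7.5 nM) and DMSO; PI cell number recorded for viability.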

[3] = High Content Imaging Cell-Based qHTS for Inhibitors of the mTORC1 Signaling Pathway in MEF (Tsc2-/-, p53-/-) Cells (AID 2666); details: at 38.3 µM (top of the series);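 further: percent of cells scored positive for phospho-rpS6 Ser235/236 immunostaining by imaging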
How it was run: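 Read-out: % positive cells per well, with thresholds from highest- and lowest-signal wells, based on phospho-rpS6 (Ser235/236) intensity normalized to Hoechst nuclear stain. Cells: Tsc2-/-, p53-/- MEFs carrying empty vector; compound 24 hrs, 37 degree Celsius.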

[4] = High Content Imaging Cell-Based qHTS for Inhibitors of the mTORC1 Signaling Pathway in MEF Cells (AID 2667); details: series mostly up to 38.3 µM;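 further: Tsc2-/- p53-/- MEFs stably re-expressing wild-type Tsc2 exposed 24 h; plate controls were DMSO wells for no effect and rapamycin control wells for full effect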
How it was run: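 MEF (Tsc2-/-, p53-/-, WT Tsc2 re-expressed); cpd 24 h, 37 °C; PFA fix; Alexa-488 anti-p-rpS6 Ser235/236, PI, Hoechst; IN Cell imaging; Hoechst/Alexa-488 intensity ratio; % active cells, thresholds set from rapamycin and DMSO wells.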

[5] = molecular target: alpha-glucosidase (Oryza sativa, rice) (UniProt Q653V4); experiment: Counterscreen for Glucocerebrosidase Inhibitors: qHTS Assay for Rice alpha-Glucosidase at pH 5.0 (AID 997); details: rice alpha-glucosidase enzyme activity; series mostly up to 76.9 µM;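 further: 0% = full activity with enzyme and -100% = basal without enzyme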
How it was run: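 Rice alpha-glucosidase (4 nM final) with 400 uM 4-methylumbelliferyl-alpha-D-glucopyranoside in citrate buffer pH 5.0, 20 min at room temperature, stopped at pH 10; fluorescence 365/440 nm, compounds 0.7 nM–77 uM, AC50 from Hill fits.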

[6] = Cell Viability - LYMP1-002 - Assay at 40 hr (AID 994); details: LYMP1-002 lymphoblastoid cell viability; series mostly up to 92.2 µM;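 further: 0% = DMSO only and full inhibition = 92 µM tetraoctylammonium bromide; nearly all actives have a fitted effect of over 60% in size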
How it was run: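 Luminescent ATP signal served as the viability readout, with decreases taken as toxicity. Cells were treated with compounds across a concentration range for 40 hours at 37 C, and AC50 values came from standard Hill modeling.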

[7] = qHTS Assay for Identification of Small Molecule Inducers of Hypoxia Response (AID 2120; active means well fitted curve in the direction sought with a large enough effect in the signal ratio, with a control signal flat, not every such curve was filed as active; the % refers to the signal ratio; further: 0% is about no effect); details: hypoxia response reporter cells, beta-lactamase ratio readout; series mostly up to 104 µM
How it was run: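 ME-180 HRE-bla cells plated in Opti-MEM/0.5% dialyzed FBS, rested 4-5 h, then dosed with compound titrations by pin tool. After 17 h at 37 degrees C, CCF4 dye loaded 2.5 h at RT; 460/530 nm ratio gave %Activity and AC50.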

[8] = molecular target: DNA repair nuclease/redox regulator APEX1 (Homo sapiens) (UniProt P27695); experiment: qHTS Validation Assay for Inhibitors of the Human Apurinic/apyrimidinic Endonuclease 1 (APE1) (AID 1705;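 further: TAMRA fluorescence gain over two minutes as APE1 cuts a quenched THF abasic duplex; on the % scale 0 is the no-effect control and ±100 the full control effect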); details: purified APE1 endonuclease activity, fluorescence, titration; series mostly up to 57.1 µM
How it was run: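 Endonuclease activity of human APE1 is followed as dequenching when the enzyme incises a tetrahydrofuran abasic site in a short duplex labelled 5'-TAMRA/3'-BHQ-2 (50 nM final), after 15 min enzyme–compound preincubation at room temperature.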

[9] = Counterscreen for APE1 Inhibitors: Fluorescent Dye Displacement Validation Assay (AID 1707); details: fluorescent dye displacement from DNA; series mostly up to 57.1 µM;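 further: plate controls were ThO with dsDNA and no compound for no effect and ThO without dsDNA for full effect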
How it was run: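 Compounds are scored by their ability to displace Thiazole Orange (250 nM) from a 50 nM TAMRA-tagged duplex bearing a tetrahydrofuran abasic site. Buffer is 50 mM Tris-HCl pH7.5, 50mM NaCl, 2 mM MgCl2, 0.01% Tween-20.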

[10] = molecular target: Endonuclease 4 (Escherichia coli (strain K12)) (UniProt P0A6C1); experiment: Counterscreen for APE1 Inhibitors: qHTS Validation Assay for Inhibitors of Endonuclease IV (AID 1708); further: on the % scale 0 is the no-effect control and ±100 the full control effect; details: E. coli endonuclease IV, DNA cleavage fluorescence; series mostly up to 57.1 µM
How it was run: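 Concentration-response counterscreen run identically to the APE1 assay: 15 min room-temperature preincubation of 2 nM enzyme with compound, reaction started with 50 nM quenched abasic DNA, progress taken from kinetic fluorescence.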

[11] = qHTS for differential inhibitors of proliferation of Plasmodium falciparum line 7G8 (AID 1815); details: Plasmodium falciparum 7G8 proliferation inhibition; series mostly up to 28.7 µM;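 further: parasite growth measured after three days of incubation; plate controls were vehicle wells for no effect and reference inhibitor wells for full effect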
[12] = qHTS for differential inhibitors of proliferation of Plasmodium falciparum line GB4 (AID 1816); details: series mostly up to 28.7 µM;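 further: parasite growth measured after 72 h incubation; 0% = vehicle DMSO and -100% = reference inhibitor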
[13] = qHTS for differential inhibitors of proliferation of Plasmodium falciparum line 3D7 (AID 1876);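 further: parasite growth measured after three days of culture; 0% = vehicle wells and -100% = reference inhibitor wells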; details: P. falciparum 3D7 proliferation inhibition; series mostly up to 28.7 µM
[14] = qHTS for differential inhibitors of proliferation of Plasmodium falciparum line D10 (AID 1877); details: series mostly up to 28.7 µM;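 further: parasites grown with compound for 72 h before DNA staining; plate controls were vehicle wells for no effect and reference inhibitor wells for full effect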
[15] = qHTS for differential inhibitors of proliferation of Plasmodium falciparum line Dd2 (AID 1882); details: series mostly up to 28.7 µM;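 further: plate controls were DMSO vehicle for no effect and 0.29 µM artemisinin for full effect; nearly all actives have a fitted effect of over 65% in size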
How it was run: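 Dd2-infected erythrocytes (0.3% parasitemia, 2.5% hematocrit final) incubated with compound 72 h at 37 C, 5% CO2; lysed with saponin/Triton buffer containing SYBR Green I, incubated overnight in the dark, then read by fluorescence (485/535 nm). Normalized to 0.29 uM artemisinin and DMSO.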

[16] = qHTS for differential inhibitors of proliferation of Plasmodium falciparum line W2 (AID 1883); details: series mostly up to 28.7 µM;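 further: parasites grown with compound for 72 h before lysis and staining; 0% = vehicle wells and -100% = control inhibitor wells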
[17] = qHTS for differential inhibitors of proliferation of Plasmodium falciparum line HB3 (AID 1886); details: series mostly up to 28.7 µM;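 further: parasites grown with compound for 72 h before SYBR Green readout; plate controls were vehicle for no effect and reference inhibitor for full effect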
[18] = molecular target: Ferritin light chain (Equus caballus) (UniProt P02791); experiment: qHTS Validation Assay for Identification of Novel General Anesthetics (AID 2323); details: horse apoferritin, anesthetic-site fluorescent probe displacement; series mostly up to 76.9 µM; further: on the % scale 0 is the no-effect control and ±100 the full control effect
How it was run: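 Apoferritin from horse spleen (10 uM) was mixed with 1-aminoanthracene at 50% saturation in PBS, then compounds were added. After 10 min at room temperature, fluorescence was read (ex 380 nm, em 535 nm) and normalized to free-probe and complex controls.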

[19] = molecular target: ATP-dependent DNA helicase Q1 (Homo sapiens) (UniProt P46063); experiment: qHTS Validation Assay for Inhibitors of RecQ-Like Dna Helicase 1 (RECQ1) (AID 2353); details: recombinant RECQ1 helicase DNA unwinding assay; series mostly up to 25.6 µM;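 further: plate controls were DMSO vehicle for no effect and enzyme-free control for full effect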
How it was run: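 50 nM RECQ1T1 preincubated 15 min with compound in Tris pH 8.0 buffer with MgCl2, DTT, Tween-20 and 2.5 ug/ml poly(dI-dC); started with 200 nM TAMRA/BHQ-2 forked duplex and 2 mM ATP. Unwinding read as fluorescence (525/598 nm), two reads 2 h apart.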

[20] = molecular target: RecQ-like DNA helicase BLM (Homo sapiens) (UniProt P54132); experiment: qHTS Validation Assay for Inhibitors of Bloom's syndrome helicase (BLM) (AID 2364); details: BLM helicase DNA unwinding, fluorescence, in vitro; series mostly up to 57.1 µM;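 further: plate controls were DMSO vehicle for no effect and enzyme-free control for full effect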
How it was run: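 BLM 50 nM in 25 mM Tris-HCl pH 8.0, 5 mM NaCl, 2 mM MgCl2, 1 mM DTT, 0.01% Tween-20, 2.5 ug/ml poly(dI-dC); 15 min cpd preinc, RT. Start: 200 nM forked DNA + 2 mM ATP (final). TAMRA read, 2 reads 2 h apart.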

[21] = measured here: cell count channel max response
[22] = measured here: lipid channel max response

Sequence of Ferritin light chain (Equus caballus) (P02791 2-175 limits assumed): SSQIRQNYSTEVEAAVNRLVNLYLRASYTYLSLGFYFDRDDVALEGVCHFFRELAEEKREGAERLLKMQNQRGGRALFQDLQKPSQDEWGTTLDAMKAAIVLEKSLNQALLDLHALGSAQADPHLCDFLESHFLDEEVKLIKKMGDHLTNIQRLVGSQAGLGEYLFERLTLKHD
Sequence of RecQ-like DNA helicase BLM (Homo sapiens) (P54132 whole entry, looked up): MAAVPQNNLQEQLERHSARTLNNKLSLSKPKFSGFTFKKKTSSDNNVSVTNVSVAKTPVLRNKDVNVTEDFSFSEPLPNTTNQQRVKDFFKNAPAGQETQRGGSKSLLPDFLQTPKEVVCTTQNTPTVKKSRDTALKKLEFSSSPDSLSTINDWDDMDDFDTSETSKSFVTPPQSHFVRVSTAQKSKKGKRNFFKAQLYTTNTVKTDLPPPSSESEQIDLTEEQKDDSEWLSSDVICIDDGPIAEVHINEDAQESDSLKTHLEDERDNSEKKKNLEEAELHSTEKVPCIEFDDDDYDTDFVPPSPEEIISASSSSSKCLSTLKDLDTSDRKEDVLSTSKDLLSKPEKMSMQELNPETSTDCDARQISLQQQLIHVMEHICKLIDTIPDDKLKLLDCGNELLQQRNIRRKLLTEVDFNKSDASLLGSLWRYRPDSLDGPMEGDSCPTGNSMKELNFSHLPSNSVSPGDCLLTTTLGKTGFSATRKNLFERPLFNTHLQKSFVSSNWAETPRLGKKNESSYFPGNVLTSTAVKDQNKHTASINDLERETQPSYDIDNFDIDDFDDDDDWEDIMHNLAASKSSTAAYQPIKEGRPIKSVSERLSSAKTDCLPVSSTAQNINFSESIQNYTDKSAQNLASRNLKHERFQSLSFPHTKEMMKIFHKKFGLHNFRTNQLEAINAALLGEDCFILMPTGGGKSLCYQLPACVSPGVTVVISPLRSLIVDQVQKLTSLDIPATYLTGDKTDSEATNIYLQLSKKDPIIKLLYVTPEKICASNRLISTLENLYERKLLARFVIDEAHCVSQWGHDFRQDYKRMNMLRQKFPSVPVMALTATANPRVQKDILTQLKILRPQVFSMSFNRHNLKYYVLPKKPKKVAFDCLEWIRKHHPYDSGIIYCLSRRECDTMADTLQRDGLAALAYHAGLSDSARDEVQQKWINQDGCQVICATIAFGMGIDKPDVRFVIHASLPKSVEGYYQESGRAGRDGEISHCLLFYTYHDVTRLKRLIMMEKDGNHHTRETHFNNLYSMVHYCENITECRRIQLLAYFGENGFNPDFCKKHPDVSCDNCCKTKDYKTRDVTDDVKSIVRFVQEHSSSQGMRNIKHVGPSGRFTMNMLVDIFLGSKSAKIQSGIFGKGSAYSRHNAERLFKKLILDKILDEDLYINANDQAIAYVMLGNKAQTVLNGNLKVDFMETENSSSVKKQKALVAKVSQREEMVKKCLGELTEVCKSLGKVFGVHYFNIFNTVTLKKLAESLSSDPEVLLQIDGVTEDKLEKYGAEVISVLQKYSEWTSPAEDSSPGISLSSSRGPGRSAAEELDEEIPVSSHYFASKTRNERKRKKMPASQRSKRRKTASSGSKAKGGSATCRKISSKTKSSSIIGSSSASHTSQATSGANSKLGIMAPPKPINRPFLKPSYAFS
Sequence of DNA repair nuclease/redox regulator APEX1 (Homo sapiens) (P27695 whole entry, looked up): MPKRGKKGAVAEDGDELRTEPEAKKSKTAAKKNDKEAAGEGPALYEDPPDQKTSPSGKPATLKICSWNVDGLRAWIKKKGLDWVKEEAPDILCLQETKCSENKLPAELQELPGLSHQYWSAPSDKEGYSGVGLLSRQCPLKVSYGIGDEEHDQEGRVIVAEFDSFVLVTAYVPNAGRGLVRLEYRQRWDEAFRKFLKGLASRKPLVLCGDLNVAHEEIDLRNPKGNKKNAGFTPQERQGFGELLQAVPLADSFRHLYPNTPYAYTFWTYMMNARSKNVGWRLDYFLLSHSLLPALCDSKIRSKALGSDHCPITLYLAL
Sequence of ATP-dependent DNA helicase Q1 (Homo sapiens) (P46063 whole entry, looked up): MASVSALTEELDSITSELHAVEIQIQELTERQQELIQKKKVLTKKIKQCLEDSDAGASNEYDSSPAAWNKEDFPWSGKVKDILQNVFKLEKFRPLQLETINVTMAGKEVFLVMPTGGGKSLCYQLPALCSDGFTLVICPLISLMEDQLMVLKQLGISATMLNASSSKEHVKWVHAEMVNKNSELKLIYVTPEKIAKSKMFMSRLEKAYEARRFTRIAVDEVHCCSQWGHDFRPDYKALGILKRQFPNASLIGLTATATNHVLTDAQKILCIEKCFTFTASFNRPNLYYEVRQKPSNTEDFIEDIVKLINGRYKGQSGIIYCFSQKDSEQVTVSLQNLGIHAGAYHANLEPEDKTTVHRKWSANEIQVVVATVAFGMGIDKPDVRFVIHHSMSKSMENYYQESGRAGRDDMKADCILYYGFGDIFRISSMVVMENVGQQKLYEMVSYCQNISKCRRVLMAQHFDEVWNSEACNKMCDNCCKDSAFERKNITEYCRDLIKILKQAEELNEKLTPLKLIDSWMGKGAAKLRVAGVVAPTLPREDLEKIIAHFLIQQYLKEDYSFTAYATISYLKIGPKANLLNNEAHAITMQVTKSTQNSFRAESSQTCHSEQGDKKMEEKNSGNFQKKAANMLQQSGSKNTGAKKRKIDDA

## COc1cc2c(cc1O)CCC1C2CC[C@@]2(C)C1CC[C@@H]2O (some centres undefined)
[1]; at 57.5 µM (top of the series)
  activity change, negative = inhibition: -1.86% (inactive)
[1]; [21]
  max response: 18.4%
[1]; [22]
  max response: 18.6%

## COc1ccc2cc([S+]([O-])Cc3ncc(C)c(OC)c3C)nc2c1
[2]
  outcome: inactive
[3]
  outcome: inactive
[4]
  outcome: inactive

## Oc1cc2c(cc1O)C1c3ccc(O)c(O)c3OCC1(O)C2 (centres undefined)
[1]; at 57.5 µM (top of the series)
  activity change, negative = inhibition: 6.13% (inactive)
[1]; [21]
  max response: -4.57%
[1]; [22]
  max response: 5.65%

## Cc1ccc(O)c(C(CCN(C(C)C)C(C)C)c2ccccc2)c1 (centres undefined)
[1]; at 57.5 µM (top of the series)
  activity change, negative = inhibition: 7.57% (inactive)
[1]; [21]
  max response: 3.1%
[1]; [22]
  max response: 8.45%

## O=c1c(O)c(-c2ccc(O)c(O)c2)oc2cc(O)ccc12
[1]; at 57.5 µM (top of the series)
  activity change, negative = inhibition: 4.11% (inactive)
[1]; [21]
  max response: -27.3%
[1]; [22]
  max response: -24.1%

## C[C@@]12C(=O)OC(=O)[C@@]1(C)C1CCC2O1
[1]; at 57.5 µM (top of the series)
  activity change, negative = inhibition: -13.3% (inactive)
[1]; [21]
  max response: -9.65%
[1]; [22]
  max response: -21.9%

## CN[C@H](CC(C)C)C(=O)N[C@H]1C(=O)N[C@@H](CC(N)=O)C(=O)N[C@@H]2C(=O)N[C@H]3C(=O)N[C@H](C(=O)N[C@H](C(=O)O)c4cc(O)cc(O)c4-c4cc3ccc4O)[C@H](O)c3ccc(c(Cl)c3)Oc3cc2cc(c3O[C@@H]2O[C@H](CO)[C@@H](O)[C@H](O)[C@@H]2O[C@H]2C[C@](C)(N)[C@H](O)[C@H](C)O2)Oc2ccc(cc2Cl)[C@H]1O
[2]
  outcome: inactive
[3]
  outcome: inactive
[4]
  outcome: inactive

## COc1ccc([C@@H]2CNC(=O)C2)cc1OC1CCCC1
[1]; at 25.7 µM (top of the series)
  activity change, negative = inhibition: -2.44% (inactive)
[1]; [21]
  max response: -4.18%
[1]; [22]
  max response: -7.27%

## CN(C)CC[C@H](c1ccc(Cl)cc1)c1ccccn1
[5]
  outcome: inactive
[1]; at 25.7 µM (top of the series)
  activity change, negative = inhibition: -0.988% (inactive)
[1]; [21]
  max response: 4.39%
[1]; [22]
  max response: 4.57%

## CN(N=O)C(=O)N[C@H]1C(O)OC(CO)[C@@H](O)[C@H]1O (some centres undefined)
[1]; at 57.5 µM (top of the series)
  activity change, negative = inhibition: -2.09% (inactive)
[1]; [21]
  max response: 10.4%
[1]; [22]
  max response: 8.35%

## OCC(O)C(O)C(O)CO (centres undefined)
[1]; at 57.5 µM (top of the series)
  activity change, negative = inhibition: -0.297% (inactive) and 2.14% (inactive)
[1]; [21]
  max response: 13.1% and 19.4%
[1]; [22]
  max response: 16.9% and 22.3%

## Cc1cc(O)c2c(c1)C(=O)c1cccc(O)c1C2=O
[6]
  outcome: inactive
[1]; at 57.5 µM (top of the series)
  activity change, negative = inhibition: 5.96% (inactive) and -4.1% (inactive)
[1]; [21]
  max response: 3.86% and 2.84%
[1]; [22]
  max response: 13.4% and 1.16%
[7]
  outcome: inactive

## N=c1ccn2c(n1)O[C@H]1[C@@H](O)[C@@H](CO)O[C@H]12
[8]
  outcome: inactive
[9]
  outcome: inactive
[10]
  outcome: inactive
[11]
  outcome: inactive
[12]
  outcome: inactive
[13]
  outcome: inactive
[14]
  outcome: inactive
[15]
  outcome: inactive
[16]
  outcome: inactive
[17]
  outcome: inactive
[18]
  outcome: inactive
[19]
  outcome: inactive
[20]
  outcome: inactive

## O=c1[nH]c(=O)n([C@H]2C[C@@H](O)[C@@H](CO)O2)cc1C=CBr
[2]
  outcome: inactive
[3]
  outcome: inactive
[4]
  outcome: inactive

## CC(Cc1ccc(O)c(O)c1)(NN)C(=O)O (centres undefined)
[1]; at 57.5 µM (top of the series)
  activity change, negative = inhibition: 4.17% (inactive)
[1]; [21]
  max response: 0.886%
[1]; [22]
  max response: 8.76%

## c1coc(CNc2ncnc3nc[nH]c23)c1
[1]; at 25.7 µM (top of the series)
  activity change, negative = inhibition: 1.26% (inactive)
[1]; at 57.5 µM (top of the series)
  activity change, negative = inhibition: 6.17% (inactive)
[1]; [21]
  max response: -19.4% and 15.6%
[1]; [22]
  max response: -19.1% and 25.8%

## COc1ccc2c(c1OC)C(=O)OC2[C@H]1c2c(cc3c(c2OC)OCO3)CCN1C (some centres undefined)
[5]
  outcome: inactive
[1]; at 25.7 µM (top of the series)
  activity change, negative = inhibition: 0.244% (inactive)
[1]; [21]
  max response: -11.8%
[1]; [22]
  max response: -9.72%

## Nc1nc2c(c(=O)[nH]1)N(C=O)[C@H](CNc1ccc(C(=O)N[C@@H](CCC(=O)O)C(=O)O)cc1)CN2
[1]; at 25.7 µM (top of the series)
  activity change, negative = inhibition: -2.58% (inactive)
[1]; [21]
  max response: -9.43%
[1]; [22]
  max response: -11.6%
